Inconclusive results are not listed. The source made the active and inactive calls. Unless noted, calls follow the shape of the dose curve; as a rule, active = well fitted curve in the direction sought with a large enough effect; inconclusive = small, poorly fitted or top-dose-only effect, or another doubt; inactive = no such curve, though single readings can be large; an effect the other way counts as inactive or inconclusive.
What was measured:
[1] = AP1 Signaling Pathway (AID 357; active = well fitted curve in either direction with a large enough effect, not every such curve was filed as active;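 also: ME-180 reporter cells stimulated with EGF at its EC50 level; % is scaled to controls: 0 for no effect and ±100 for the full control effect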); conditions: ME-180 AP-1-bla reporter, EGF-induced, beta-lactamase ratio, 5 h; at 7.69 µM (top of the series) unless noted
Summary of the method: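 First, ME-180 AP-1-bla cells were cultured overnight at 37 °C in low-serum Opti-MEM. Next, titrated compounds with EC50 EGF were incubated 5 hours. Finally, CCF4 was added for 2.5 hours and the 460/530 nm ratio recorded.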

[2] = molecular target: Cytochrome P450 1A2 (Homo sapiens) (UniProt P05177); assay: p450-cyp1a2 (AID 410; calls by dose curve; also: potency is read from the fitted curve at half-maximal effect)
Summary of the method: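 Luminescent readout of luciferin formed from Luciferin-ME by human CYP1A2; data normalized against complete inhibition by 57 uM furafylline. Enzyme 20nM, substrate 100uM at Km, 100mM KPO4 buffer, 60 min reaction at room temperature.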

[3] = NFAT Signaling Pathway (AID 444; active = well fitted curve in either direction with a large enough effect, not every such curve was filed as active;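 also: carbachol stimulus at about its EC50 of 1 µM final; % is scaled to controls: 0 for no effect and ±100 for the full control effect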); conditions: Jurkat NFAT-bla M1, carbachol, beta-lactamase ratio, 5 h; at 7.69 µM (top of the series) unless noted
Summary of the method: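 Read-out: CCF4 FRET ratio (460 nm/530 nm) after 1 h RT dye loading, used for %activity and AC50 from titration series. Cells: Jurkat NFAT-β-lactamase/M1 line, treated with compound plus 1 uM carbachol for 5 h, 37 °C.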

[4] = Stat Signaling Pathway (AID 446; active = well fitted curve in either direction with a large enough effect, not every such curve was filed as active;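 also: ME-180 cervical cancer cells given 40 pM IL-6 alongside compound; SIE-controlled beta-lactamase reporter measured as 460/530 nm FRET emission ratio; % is scaled to controls: 0 for no effect and ±100 for the full control effect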); conditions: ME-180 SIE beta-lactamase reporter, IL-6 stimulated, 5 h; at 7.69 µM (top of the series) unless noted
Summary of the method: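 Screening format detects activators and inhibitors alike: ME-180 SIE-bla cells stimulated at 40 pM IL-6 for 5 hrs with compound, then dual-emission beta-lactamase read at 405 nm excitation.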

[5] = molecular target: Glucocorticoid receptor (Homo sapiens) (UniProt P04150); assay: GR-GFP Redistribution (AID 450;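 active = compounds whose dose series gives a full or clear partial fitted curve of increased nuclear translocation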; also: potency is read from the fitted curve at half-maximal effect); conditions: U2OS GR-GFP nuclear translocation, laser cytometry, 2 h
[6] = molecular target: Glucocorticoid receptor (Homo sapiens) (UniProt P04150); assay: GR-EFC Redistribution (AID 451; calls by dose curve; also: potency is read from the fitted curve at half-maximal effect); conditions: CHO-K1 GR-EFC translocation, beta-gal luminescence, 2 h
Summary of the method: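 Translocation of GR-ED fusion to nuclear EA restores b-gal, read by luminescence after 1 h room-temperature detection. Engineered CHO-K1 biosensor cells, 1,000/well, exposed 2 h at 37 C to titrations up to 46 uM final.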

[7] = molecular target: Mitogen-activated protein kinase 10 (Mus musculus) (UniProt Q61831); assay: JNK3 AlphaScreen Assay (AID 530; active = well fitted curve in either direction with a large enough effect, not every such curve was filed as active;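 also: kinase came from lysate of stimulated human HepG2 cells; signal reports phosphorylation of biotinylated GST-cJun 1-79 at Ser73 with 10 µM ATP; % is scaled to controls: 0 for no effect and ±100 for the full control effect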)
Summary of the method: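 Compound titrations were preincubated 15 minutes at room temperature with substrate, antibody and pre-activated JNK3-containing HepG2 lysate. Reactions were started with 10 uM ATP and stopped with EDTA-containing bead buffer for AlphaScreen detection.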

[8] = molecular target: Cytochrome P450 3A4 (Homo sapiens) (UniProt P08684); assay: qHTS Assay for Inhibitors and Substrates of Cytochrome P450 3A4 (AID 884); also: potency is read from the fitted curve at half-maximal effect; nearly all actives have a fitted effect of over 50% in size
Summary of the method: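 20 nM human CYP3A4 with 25 uM Luciferin-PPXE (at KM) in 200 mM KPO4, preincubated 10 min with compound; NADPH regeneration started a 60 min RT reaction. Luciferin detected by luminescence, normalized to 57 uM ketoconazole as full inhibition.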

[9] = molecular target: Cytochrome P450 3A4 (Homo sapiens) (UniProt P08684); assay: qHTS Assay for Activators of Cytochrome P450 3A4 (AID 885); also: nearly all actives have a fitted effect of over 65% in size
Summary of the method: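 Steps: enzyme/substrate mix dispensed; compound added, 10 min RT; NADPH regeneration solution added, 60 min RT; luciferin detection buffer stops reaction; 20 min later luminescence measured.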

[10] = Confirmation and Secondary Assay for Modulators of Hemoglobin Beta Chain Splicing at IVS2 654 locus (AID 910);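 also: HeLa cells stably carrying EGFP split by mutant beta-globin IVS2-654 intron; per-well total GFP intensity by laser scanning cytometry after 2-day treatment; % of control where 0% means no effect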
Summary of the method: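 Readout: per-well total peak green fluorescence (488 nm ex, 500–520 nm em) from objects 5–250 µm, reflecting correct splicing of an EGFP-654 reporter. Compounds were applied for 2 days at 37 °C to overnight-plated HeLa EGFP-654 cells; controls were DMSO and 500 nM IVS2-654 PNA.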

[11] = qHTS Assay for Lipid Storage Modulators (AID 1519; calls by dose curve); conditions: Drosophila S3 cells, BODIPY lipid droplet/cell ratio, laser cytometry, cells loaded with oleic acid; for activity change, negative = inhibition: at 57.5 µM (top of the series)
Summary of the method: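 Cells seeded at 5,000 per well were treated with compounds over a concentration series and loaded with oleic acid (400 uM, as added). Lipid droplet fluorescence (488 nm excitation, 500-530 nm channel) was read by laser-scanning cytometry and normalized to 20 uM Triacsin C.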

[12] = molecular target: Ubiquitin carboxyl-terminal hydrolase 1 (Homo sapiens) (UniProt O94782); assay: Inhibitors of USP1/UAF1: Pilot qHTS (AID 504865); also: nearly all actives have a fitted effect of over 35% in size; also: potency is read from the fitted curve at half-maximal effect
Summary of the method: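 Enzyme-free wells gave the negative control, while test wells held 1nM USP1/UAF1 preincubated with compound for 15 min at room temperature. Ub-Rho at 150nM final started the reaction, and fluorescence at 480/540 nm was recorded kinetically.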

[13] = Primary qHTS for small molecule stabilizers of the endoplasmic reticulum resident proteome: Secreted ER Calcium Modulated Protein (SERCaMP) assay (AID 1508630); also: % is scaled to controls: 0 for no effect and ±100 for the full control effect
Summary of the method: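 GLuc-SERCaMP-expressing SH-SY5Y cells, pretreated 16 h with compound, are challenged with thapsigargin to empty ER calcium stores; after 4 h, coelenterazine is added directly to the medium and luminescence is imaged.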

[14] = molecular target: Cytochrome P450 2C19 (Homo sapiens) (UniProt P33261); assay: qHTS Assay for Inhibitors and Substrates of Cytochrome P450 2C19 (AID 899); also: potency is read from the fitted curve at half-maximal effect; nearly all actives have a fitted effect of over 60% in size
Summary of the method: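 Reactions contain 5nM enzyme, 10uM Luciferin-H EGE (KM) and 50mM KPO4; compound preincubates 10 min at 37C, NADPH regeneration starts turnover for 60 min. Luminescence after detection reagent gives activity.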

[15] = Confirmation and Secondary Assay for Modulators of Hemoglobin Beta Chain Splicing at IVS2 705 locus (AID 930);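 also: HeLa cells stably expressing the EGFP-705 splicing reporter; GFP fluorescence per well restored by corrected splicing of the IVS2-705 intron in EGFP; % of control where 0% means no effect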
Summary of the method: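 Assay measures total GFP intensity per well in HeLa EGFP-705 cells after 2 days with compound; mis-splicing normally truncates EGFP, so fluorescence indicates corrected splicing.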

[16] = molecular target: Lysosomal acid glucosylceramidase (Homo sapiens) (UniProt P04062); assay: Glucocerebrosidase-p2 (AID 348; in the data active = potency below about 10 µM; also: potency is read from the fitted curve at half-maximal effect); conditions: purified GBA, blue fluorogenic substrate, 40 min
Summary of the method: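 Compounds titrated from 0.6 nM upwards against 0.2 nM enzyme in pH 5.9 citric acid/KH2PO4, taurocholate, tween-20; blue fluorogenic substrate 80 uM, 40 min room temperature, stopped and read Ex 365/Em 440 for AC50.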

[17] = molecular target: 3',5'-cyclic-AMP phosphodiesterase 4B (Homo sapiens) (UniProt Q07343); assay: qHTS Assay for Inhibitors of PDE-IV (AID 607; active = well fitted activation curve with a large enough effect in the main read-out, with a control signal flat, not every such curve was filed as active; also: % of control where 0% means no effect)
Summary of the method: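 The readout is membrane depolarisation from a cAMP-sensing CNG channel, detected with a potential dye at ex 535/em 590. Cells were HEK293-derived (endogenous PDE-IV) at 1000 cells/well, titrated up to 22.9 uM final.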

[18] = molecular target: Cytochrome P450 2C9 (Homo sapiens) (UniProt P11712); assay: qHTS Assay for Inhibitors and Substrates of Cytochrome P450 2C9 (AID 883); also: potency is read from the fitted curve at half-maximal effect; nearly all actives have a fitted effect of over 60% in size
Summary of the method: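 Turnover of Luciferin-H (100uM, KM) by 10nM human CYP2C9 was measured over 60 min at 37C with NADPH regeneration; inhibitors and some substrates reduce luminescence. Data normalized to sulphaphenazole 57uM.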

[19] = measured here: cell count channel max response
[20] = measured here: lipid channel max response

Sequence of Cytochrome P450 1A2 (Homo sapiens) (P05177 whole entry, looked up): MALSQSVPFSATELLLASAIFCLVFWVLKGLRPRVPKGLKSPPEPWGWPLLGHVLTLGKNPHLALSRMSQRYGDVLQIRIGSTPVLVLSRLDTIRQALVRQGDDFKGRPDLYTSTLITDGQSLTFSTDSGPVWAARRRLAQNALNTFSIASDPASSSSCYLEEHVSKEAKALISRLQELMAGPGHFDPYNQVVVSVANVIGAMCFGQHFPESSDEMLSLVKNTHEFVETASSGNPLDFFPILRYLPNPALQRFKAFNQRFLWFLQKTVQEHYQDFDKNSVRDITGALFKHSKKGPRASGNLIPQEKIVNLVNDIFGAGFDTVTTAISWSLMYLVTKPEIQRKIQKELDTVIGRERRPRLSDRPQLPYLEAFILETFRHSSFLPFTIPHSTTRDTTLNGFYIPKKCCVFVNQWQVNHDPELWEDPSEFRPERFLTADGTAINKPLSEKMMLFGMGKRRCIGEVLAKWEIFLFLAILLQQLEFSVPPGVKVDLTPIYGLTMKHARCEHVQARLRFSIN
Sequence of Cytochrome P450 3A4 (Homo sapiens) (P08684 whole entry, looked up): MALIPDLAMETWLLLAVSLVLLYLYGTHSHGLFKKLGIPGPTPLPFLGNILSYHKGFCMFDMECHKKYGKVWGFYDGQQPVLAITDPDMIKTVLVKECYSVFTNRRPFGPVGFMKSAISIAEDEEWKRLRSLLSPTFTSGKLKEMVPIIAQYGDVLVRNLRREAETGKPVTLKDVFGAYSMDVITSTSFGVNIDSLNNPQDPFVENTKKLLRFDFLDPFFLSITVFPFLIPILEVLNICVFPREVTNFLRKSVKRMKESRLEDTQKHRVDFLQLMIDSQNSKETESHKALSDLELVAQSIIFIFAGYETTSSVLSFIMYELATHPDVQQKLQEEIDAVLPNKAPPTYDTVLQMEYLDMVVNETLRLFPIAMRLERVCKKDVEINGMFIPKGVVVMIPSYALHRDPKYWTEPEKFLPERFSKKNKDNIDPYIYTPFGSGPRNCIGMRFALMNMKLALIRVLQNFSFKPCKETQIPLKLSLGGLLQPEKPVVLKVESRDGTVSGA
Sequence of Glucocorticoid receptor (Homo sapiens) (P04150 whole entry, looked up, the tested form may be a part): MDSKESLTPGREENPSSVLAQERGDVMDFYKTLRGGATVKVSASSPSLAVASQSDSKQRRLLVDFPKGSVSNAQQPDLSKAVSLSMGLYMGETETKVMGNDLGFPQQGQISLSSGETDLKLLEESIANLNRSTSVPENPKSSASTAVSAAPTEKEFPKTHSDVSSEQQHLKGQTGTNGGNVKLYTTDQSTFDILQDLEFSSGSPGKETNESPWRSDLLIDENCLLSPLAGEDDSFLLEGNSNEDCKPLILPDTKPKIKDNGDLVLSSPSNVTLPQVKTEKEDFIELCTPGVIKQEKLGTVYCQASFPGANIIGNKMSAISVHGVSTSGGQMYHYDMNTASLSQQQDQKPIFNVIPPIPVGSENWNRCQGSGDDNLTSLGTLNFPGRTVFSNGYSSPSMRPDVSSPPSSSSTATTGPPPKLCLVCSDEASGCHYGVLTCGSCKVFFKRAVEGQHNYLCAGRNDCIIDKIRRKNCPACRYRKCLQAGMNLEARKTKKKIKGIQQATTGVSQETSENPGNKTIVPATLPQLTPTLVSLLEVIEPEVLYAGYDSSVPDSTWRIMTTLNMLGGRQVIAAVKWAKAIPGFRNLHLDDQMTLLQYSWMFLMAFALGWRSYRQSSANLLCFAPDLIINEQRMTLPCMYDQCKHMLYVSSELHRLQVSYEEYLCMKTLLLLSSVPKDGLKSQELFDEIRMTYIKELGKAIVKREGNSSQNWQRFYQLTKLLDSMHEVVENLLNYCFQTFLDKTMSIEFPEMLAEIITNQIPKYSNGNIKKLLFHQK
Sequence of Ubiquitin carboxyl-terminal hydrolase 1 (Homo sapiens) (O94782 whole entry, looked up): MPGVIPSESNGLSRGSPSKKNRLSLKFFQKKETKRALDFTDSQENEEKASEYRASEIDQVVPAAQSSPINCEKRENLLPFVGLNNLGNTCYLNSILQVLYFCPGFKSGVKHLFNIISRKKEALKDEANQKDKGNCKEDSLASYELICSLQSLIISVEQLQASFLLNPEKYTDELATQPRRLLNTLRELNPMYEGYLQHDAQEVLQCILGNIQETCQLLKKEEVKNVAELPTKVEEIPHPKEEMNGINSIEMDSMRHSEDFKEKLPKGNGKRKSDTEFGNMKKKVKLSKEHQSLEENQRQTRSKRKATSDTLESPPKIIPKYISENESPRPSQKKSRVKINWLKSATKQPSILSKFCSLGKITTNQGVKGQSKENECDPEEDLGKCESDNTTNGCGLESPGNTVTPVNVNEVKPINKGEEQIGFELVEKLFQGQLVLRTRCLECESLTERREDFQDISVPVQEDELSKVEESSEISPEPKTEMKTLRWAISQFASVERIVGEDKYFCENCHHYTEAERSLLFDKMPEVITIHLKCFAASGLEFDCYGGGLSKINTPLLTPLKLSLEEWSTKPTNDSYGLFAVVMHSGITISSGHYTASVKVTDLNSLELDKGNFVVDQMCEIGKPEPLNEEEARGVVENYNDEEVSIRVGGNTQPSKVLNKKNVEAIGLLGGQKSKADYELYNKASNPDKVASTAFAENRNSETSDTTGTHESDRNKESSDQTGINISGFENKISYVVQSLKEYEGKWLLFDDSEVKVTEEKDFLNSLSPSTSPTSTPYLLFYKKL
Sequence of 3',5'-cyclic-AMP phosphodiesterase 4B (Homo sapiens) (Q07343 whole entry, looked up): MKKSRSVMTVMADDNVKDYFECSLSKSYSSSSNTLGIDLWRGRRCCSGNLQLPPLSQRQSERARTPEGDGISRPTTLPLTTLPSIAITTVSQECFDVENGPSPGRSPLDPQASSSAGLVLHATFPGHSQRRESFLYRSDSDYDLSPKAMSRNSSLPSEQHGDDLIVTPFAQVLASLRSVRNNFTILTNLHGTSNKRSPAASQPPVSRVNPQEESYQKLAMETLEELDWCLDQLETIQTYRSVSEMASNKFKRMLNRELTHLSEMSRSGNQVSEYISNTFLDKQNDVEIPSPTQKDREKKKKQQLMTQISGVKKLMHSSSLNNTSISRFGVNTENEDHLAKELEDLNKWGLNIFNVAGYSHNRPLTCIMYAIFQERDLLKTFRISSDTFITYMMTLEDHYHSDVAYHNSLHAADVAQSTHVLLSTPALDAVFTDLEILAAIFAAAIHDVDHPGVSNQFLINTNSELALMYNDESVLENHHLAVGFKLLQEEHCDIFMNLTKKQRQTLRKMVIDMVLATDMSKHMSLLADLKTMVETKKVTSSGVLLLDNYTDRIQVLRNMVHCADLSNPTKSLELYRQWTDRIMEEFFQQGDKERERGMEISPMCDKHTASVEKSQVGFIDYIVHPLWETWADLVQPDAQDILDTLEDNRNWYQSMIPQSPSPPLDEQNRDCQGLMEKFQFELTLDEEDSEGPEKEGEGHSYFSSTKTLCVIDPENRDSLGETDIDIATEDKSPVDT
Sequence of Cytochrome P450 2C9 (Homo sapiens) (P11712 whole entry, looked up): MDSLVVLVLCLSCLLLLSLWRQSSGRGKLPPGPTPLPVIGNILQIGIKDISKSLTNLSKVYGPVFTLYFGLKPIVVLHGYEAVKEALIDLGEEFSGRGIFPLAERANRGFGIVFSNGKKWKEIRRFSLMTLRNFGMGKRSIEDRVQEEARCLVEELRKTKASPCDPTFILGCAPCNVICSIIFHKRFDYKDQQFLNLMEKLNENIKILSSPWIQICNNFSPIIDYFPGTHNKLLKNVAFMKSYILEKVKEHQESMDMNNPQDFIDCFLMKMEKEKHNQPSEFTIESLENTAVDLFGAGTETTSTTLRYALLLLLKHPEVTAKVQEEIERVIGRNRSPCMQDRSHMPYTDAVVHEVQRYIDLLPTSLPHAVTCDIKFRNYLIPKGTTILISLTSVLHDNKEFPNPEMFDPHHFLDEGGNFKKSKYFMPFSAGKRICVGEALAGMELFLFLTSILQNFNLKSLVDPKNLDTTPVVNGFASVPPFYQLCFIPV
Sequence of Cytochrome P450 2C19 (Homo sapiens) (P33261 whole entry, looked up): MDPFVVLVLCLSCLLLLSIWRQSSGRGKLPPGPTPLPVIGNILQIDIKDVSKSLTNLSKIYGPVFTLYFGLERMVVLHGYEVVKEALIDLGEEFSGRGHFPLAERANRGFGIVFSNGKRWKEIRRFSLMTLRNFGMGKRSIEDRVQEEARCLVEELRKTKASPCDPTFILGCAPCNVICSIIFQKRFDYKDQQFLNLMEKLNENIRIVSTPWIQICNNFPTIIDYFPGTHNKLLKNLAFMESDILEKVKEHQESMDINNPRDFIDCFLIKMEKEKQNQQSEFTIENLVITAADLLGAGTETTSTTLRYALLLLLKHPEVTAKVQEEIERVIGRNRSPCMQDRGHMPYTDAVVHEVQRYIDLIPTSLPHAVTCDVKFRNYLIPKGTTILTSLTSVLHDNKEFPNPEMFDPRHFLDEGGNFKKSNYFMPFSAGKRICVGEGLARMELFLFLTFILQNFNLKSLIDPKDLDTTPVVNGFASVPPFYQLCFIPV
Sequence of Lysosomal acid glucosylceramidase (Homo sapiens) (P04062 whole entry, looked up): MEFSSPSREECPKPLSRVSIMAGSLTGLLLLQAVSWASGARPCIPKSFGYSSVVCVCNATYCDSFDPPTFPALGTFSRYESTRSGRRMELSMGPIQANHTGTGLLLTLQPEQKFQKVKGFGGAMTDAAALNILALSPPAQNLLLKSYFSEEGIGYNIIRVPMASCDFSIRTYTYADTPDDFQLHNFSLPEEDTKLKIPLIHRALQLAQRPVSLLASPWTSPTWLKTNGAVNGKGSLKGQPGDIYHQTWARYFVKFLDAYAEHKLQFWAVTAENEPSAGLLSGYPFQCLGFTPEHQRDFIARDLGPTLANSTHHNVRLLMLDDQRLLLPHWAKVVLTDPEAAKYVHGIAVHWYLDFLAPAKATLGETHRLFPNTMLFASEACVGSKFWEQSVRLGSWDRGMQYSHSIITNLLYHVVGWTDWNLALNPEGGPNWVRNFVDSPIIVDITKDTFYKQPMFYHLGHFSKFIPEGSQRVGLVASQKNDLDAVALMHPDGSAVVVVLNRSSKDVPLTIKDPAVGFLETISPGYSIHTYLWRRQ

SMILES: Cc1ccccc1-c1nc(NCc2cccnc2)c2ccccc2n1
- activity change, negative = inhibition [1]: -6.01% (inactive)
- Potency [2]: 0.501 µM (active)
- activity change, negative = inhibition [3]: -1.21% (inactive)
- activity, negative = inhibition [4]: 3.29% (inactive)
- Potency [5]: > 46 µM (inactive)
- Potency [6]: > 46 µM (inactive)
- Potency [7]: inactive
- Potency [8]: 0.501 µM (active)
- Potency [9]: inactive
- Potency [10]: inactive
- activity change, negative = inhibition [11]: 1.87% (inactive)
- max response [11, 19]: -7.11%
- max response [11, 20]: -4.19%
- Potency [12]: 28.2 µM (active)
- outcome [13]: inactive

SMILES: FC(F)(F)c1ccccc1-c1cncnc1Nc1ccccc1
- activity change, negative = inhibition [1]: -9.67% (inactive)
- Potency [2]: 25.1 µM (active)
- activity change, negative = inhibition [3]: 9.21% (inactive)
- activity, negative = inhibition [4]: 7.53% (inactive)
- Potency [5]: > 46 µM (inactive)
- Potency [6]: > 46 µM (inactive)
- Potency [7]: inactive
- Potency [8]: 0.501 µM (active)
- Potency [9]: inactive
- Potency [14]: 7.94 µM (active)
- outcome [15]: inactive
- activity change, negative = inhibition [11]: 4.42% (inactive)
- max response [11, 19]: 10.3%
- max response [11, 20]: 16.8%
- Potency [12]: inactive
- outcome [13]: inactive

SMILES: O=C(c1cccc(F)c1)N1CCC2(CCCN(C(c3ccccc3)c3ccccc3)C2)CC1
- Potency [16]: > 11.4 µM (inactive)
- Potency [2]: 6.31 µM (active)
- activity, negative = inhibition [4]: 17.2% (inactive)
- Potency [6]: > 46 µM (inactive)
- Potency [7]: inactive
- Potency [17]: inactive
- Potency [18]: 3.16 µM (active)
- activity change, negative = inhibition [11]: 2.12% (inactive)
- max response [11, 19]: 14.6%
- max response [11, 20]: 19.7%
- outcome [13]: inactive
